Bioassay records deposited in PubChem by National Center for Advancing Translational Sciences (NCATS).
Marburg entry inh – blocks Marburg virus binding to or entry into cells | Marburg virus pseudotyped entry inhibition, cell reporter | 1.8% of 300,000 active | Potency, µM (highest dose often 37.8 µM), without a hit: at the top dose activity change, negative = inhibition, actives largely listed as inhibitors; calls by dose curve; tested in HEK293 cells; further: potency means the concentration at half of the fitted maximal effect; on the % scale 0 is the no-effect control and ±100 the full control effect
Cycloheximide cs – counter-screen hit for Shiga toxin inhibitors, cycloheximide; cell reporter, cycloheximide protein synthesis inhibition counterscreen; max response, %; 12% of 300,000 active; AID 2314; in the data active means max response mostly above about 13%, no sharp cut-off; inactive means mostly below about 14%; further: read at 38.3 µM for the half of the compounds with a filed dose; 0% is about no effect
Shiga inhibitor – blocks Shiga toxin action in Vero cells; inhibition, % at 38.7 µM; Vero cells, Shiga toxin protein synthesis inhibition reporter; AID 2315; 9.2% of 290,000 active; in the data active means inhibition mostly above about 28%, no sharp cut-off; inactive means mostly below about 43%; further: 0% is about no effect
FMDV inh – antivirals against foot and mouth disease virus. 1.2% of 410,000 active. Potency, µM (titrated, usually from 57.9 µM), for inactives: at the highest dose activity change, negative = inhibition, usual class: inhibitors. FMDV antiviral cell-based qHTS. AID 1159524; calls by dose curve; tested in HEK293T cells; further: read-out not given here; potency means the concentration at half of the fitted maximal effect; on the % scale 0 is the no-effect control and ±100 the full control effect; nearly all actives have a fitted effect of over 45% in size
HCV inh – inhibitors of hepatitis C virus infection; AID 651820; Huh7.5.1 HCVcc-Cre infection, luciferase reporter, 44 h; 3.4% of 340,000 active; Potency, µM (series often up to 41.8 µM), for the others: at the top dose activity change, negative = inhibition, hits mostly inhibitors; active means well fitted inhibition curve with a large enough effect; inconclusive means small, poorly fitted or top-dose-only effect, or another doubt; inactive means no such curve, though single readings can be large or run the other way; further: potency means the concentration at half of the fitted maximal effect; on the % scale 0 is the no-effect control and ±100 the full control effect
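A cell-based infection assay in which seeded cells (1,000 per well) receive test compound after 4 h, are inoculated with HCVcc-Cre at approximately 0.5 moi, and are incubated 44 h before luminescence detection.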
Lassa entry inh – blocks Lassa virus binding to or entry into cells | Potency, µM (top dose mostly 37.9 µM), without a hit: at the top dose activity change, negative = inhibition, usual class: inhibitors | Lassa virus pseudotype entry inhibition, cell reporter | 1.2% of 300,000 active; calls by dose curve; tested in HEK293 cells; further: potency means the concentration at half of the fitted maximal effect; on the % scale 0 is the no-effect control and ±100 the full control effect; nearly all actives have a fitted effect of over 50% in size
* hit, by the source's call; u = inconclusive; x = no result shown; ! = a repeat was not active; [ ] = another dose, or the depositor's remark. Only some compounds are listed: those with a hit (about 13% of all), similar ones and a draw of the others.

SMILES	Marburg entry inh	Cycloheximide cs	Shiga inhibitor	FMDV inh	HCV inh	Lassa entry inh
Cc1ccc(OS(=O)(=O)c2ccc(N3C(=O)CCC3=O)cc2)cc1	20.3%[46.1 µM]	-4.2	-2.7	u	1.3%	x
Nc1nnnn1/N=C/c1ccc(N2CCCCC2)c([N+](=O)[O-])c1	u	37.6*	62.7*	-14.1%	u	27.1%
COc1ccc(NC(=S)N=Nc2c(O)[nH]c3ccccc23)cc1	x	3.0	20.7	0.0%	u	x
CCOC(=O)C1CCN(C2=NC(=O)/C(=C/c3ccc(Cl)cc3)S2)CC1	-8.4%[46.1 µM]	-7.2	-6.4	1.4%	11.2%	-10.7%[46.1 µM]
COc1ccc(-c2nc(CCNC(=O)c3cc(OC)c(OC)c(OC)c3)cs2)cc1	x	x	x	-28.1%	x	11.5%[46.1 µM]
O=C(CCS(=O)(=O)c1ccccc1)Nc1nccs1	4.8%	4.0	-6.5	-16.9%	5.0%	x
N#Cc1ccc(-c2ccc(F)cc2)nc1SCC(=O)Nc1sc2c(c1C#N)CCC2	u	2.4	5.9	-18.5%	-16.8%	-4.5%
Cc1oc2ncn(CC(C)C)c(=O)c2c1C(=O)NCCCN(C)Cc1ccccc1	x	x	x	-7.5%	x	u
CC(C)NC(=O)c1ccc(COc2cc(Cl)ccc2Cl)o1	u	9.3	14.2	-7.4%	11.2µM*	-11.6%[46.1 µM]
CCOc1ccc(-c2cc(C(=O)NN=C3CCN(C)CC3)[nH]n2)cc1	u	24.8*	60.1*	2.2%	6.9%	u
COc1cccc(NC(=O)CSc2nc(=O)n(CCN(C)C)c3c2CCCC3)c1	-26.8%	x	x	-0.8%	-14.2%	-4.0%
C=CCn1c(NCc2ccccc2OC)nc2ccccc21	x	17.5*	32.1	22.8%	-5.9%	x
O=c1oc2ccccc2cc1-c1nnc(NCc2ccco2)s1	u	32.2*	70.2*	0.0%	-24.4%	u
O=C(CCc1nnc(-c2ccc(-c3ccccc3)cc2)o1)N1CCCCC1	u	48.9*	68.5*	7.4%	-7.1%	u
Cc1nc2scc(-c3ccc(Cl)cc3)c2c(=O)n1N	-19.2%[46.1 µM]	3.2	4.8	-17.5%	0.4%	8.2%
Cc1ccc(/C=C/c2nc3ccccc3s2)s1	u	24.5*	29.5	u	-8.1%	6.31µM*
O=C(c1ccncc1)c1ccc(N2CCN(C3CC(=O)N(Cc4cccs4)C3=O)CC2)cc1 (stereo not drawn)	x	-2.7	-9.1	25.1µM*	u	x
CCCN(C(=O)COC(=O)CCC(=O)c1ccccc1)c1c(N)n(Cc2ccccc2)c(=O)[nH]c1=O	x	x	x	-9.0%	x	x
Cc1ccc(C(=O)N/N=C/C=C/c2ccccc2)cc1	-7.0%[46.1 µM]	24.7*	48.8	11.3%	22.0%	-7.0%[46.1 µM]
O=C(Nc1ncc(Cl)cn1)c1cccs1	20.2%	45.3*	59.2*	11.8%	17.0%	8.2%
O=C(N/N=C/c1ccc([N+](=O)[O-])o1)c1ccc(O)cc1	u	16.1	75.8	-22.0%	25.1µM*	u
Cc1cc(C)nc(SCC2COc3ccccc3O2)n1 (stereo not drawn)	0.7%	24.2	78.6*	12.0%	-3.0%	21.7%
O=C(O)CC(NC(=O)C12CC3CC(CC(C3)C1)C2)c1ccc(Cl)cc1 (stereo not drawn)	x	-3.8	-1.6	-11.8%	18.0%	x
CCc1ccc(-c2ccc3nnc(SCC(=O)NCC4CCCO4)n3n2)cc1 (stereo not drawn)	-17.2%[46.1 µM]	x	x	1.8%	6.5%	u
CCN(CC)c1ccc(N=Cc2ccc([N+](=O)[O-])o2)cc1	u	56.9*	138.6*	-9.4%	12.6µM*	u
SMILES	Marburg entry inh	Cycloheximide cs	Shiga inhibitor	FMDV inh	HCV inh	Lassa entry inh
CC1CCC(C(=O)NC(C(=O)OCC(=O)c2ccccc2)C(C)C)CC1 (stereo not drawn)	-5.9%[46.1 µM]	x	x	u	x	-10.5%[46.1 µM]
O=C(OCCN1CCOCC1)c1ccc2c(c1)OCCO2	11.0%	52.7*	75.4*	32.4%	13.8%	u
COc1ccc2c(c1)[nH]c1c(=O)n(Cc3ccco3)cnc12	u	13.0*	39.3	37.9%	u	u
Nc1ncnc2c1cnn2-c1ccccc1	23.6%	28.6*	90.5*!	5.0%	u	0.1%
CC(C)c1onc(C(=O)N(C)Cc2ccccc2)c1[N+](=O)[O-]	-2.8%	5.0	0.6	20.5%	11.8%	-6.4%
Oc1ccccc1-c1cc(-c2ccc3c(c2)OCCO3)n[nH]1	u	31.6*	46.8	x	-21.6%	u
Fc1ccc(Nc2nc(-c3cccnc3)cs2)cc1	x	48.4*	145.6*	14.5%	u	x
Cc1noc(C)c1COc1ccc(C(=O)NCc2cccs2)cc1	u	x	x	-10.7%	3.8%	-20.4%
O=C(N/N=C/c1ccc[nH]1)c1ccccc1O	-16.8%[14.2 µM]	36.9*	39.9*	0.0%	-11.1%	-13.1%
O=C(COc1ccccc1Br)NC1CCCC1	-32.4%	31.9*	77.6*	-16.8%	u	-6.4%
CCc1ccc(S(=O)(=O)Nc2c(C)nn(C)c2C)cc1	-4.1%	11.1	27.0	u	12.6µM*	0.3%
O=C(/C=C/c1cccc([N+](=O)[O-])c1)NCc1ccco1	9.5%	-3.7	0.2	-6.6%	7.1%	-12.0%
COc1ccc(Cl)cc1C(=O)NNC(=O)c1[nH]c(C)c(C(C)=O)c1C	15.0%	x	x	13.4%	u	7.4%[46.1 µM]
O=C(c1ccc2c(c1)OCO2)N(c1ccc(Br)cc1)C1C=CS(=O)(=O)C1 (stereo not drawn)	-4.3%	-3.5	-12.4	-19.2%	7.9%	-6.6%
N#CCCn1cc(/C=C/C(=O)O)c(-c2ccc(F)cc2)n1	x	-2.4	-9.0	-13.4%	10.4%	x
CCc1ccccc1NC(=O)c1cc(-c2ccc(OC)cc2)on1	-3.9%[46.1 µM]	-0.6	1.5	-0.6%	2.9%	5.5%[46.1 µM]
Cc1cccc(-c2noc(CN(C(=O)c3ccc(C)c(C)c3)C(C)C)n2)c1	-16.3%[46.1 µM]	x	x	u	x	u
COc1ccc(N2CCN(c3nc4ccccc4n4c(C)nnc34)CC2)cc1	x	x	x	-1.8%	x	-8.5%[46.1 µM]
O=C(O)C(=Cc1cccc([N+](=O)[O-])c1)c1ccccc1	x	x	x	-10.0%	x	x
Nc1cccc(-c2nnc3n2CCCCC3)c1	20.8%	-6.7	4.1	-0.1%	12.0%	-1.7%
O=C(CSc1nc(C2CC2)nc2ccccc12)Nc1ccccc1Cl	3.2%[46.1 µM]	-1.7	-7.4	u	7.7%	12.4%
Cc1[nH]c2ccc3ncccc3c2c1C	11.2%	14.6*	-25.4	28.3%	11.2µM*	u
COc1ccc(CCNC(=O)CCCn2c(SCC#N)nc3ccccc3c2=O)cc1OC	-4.8%	-3.9	-22.4	-21.5%	-18.5%	-9.0%
COc1ccc2[nH]c(C(=O)N/N=C/c3ccccc3OC)cc2c1	x	10.7	26.9	-5.1%	-10.3%	x
Fc1ccc(/C=N/N2CCN(Cc3ccccc3)CC2)cc1	u	20.5*	61.9*	32.1%	0.9%	12.5%
